According to PubChem BioAssay (EPA / NIEHS):
Activity calls are given as the source filed them. The calls were made as follows: active = hit-call score of the fitted dose curve at least 0.9, where 1 is the maximum; inactive = score below 0.9.

target: Hepatocyte nuclear factor 3-beta (Homo sapiens) (UniProt Q9Y261); experiment: ATG_FoxA2_CIS: Attagene CIS-FACTORIAL HepG2 Assay for human Forkhead box A2 (FOXA2) (AID 2282942); conditions: HepG2 cis-reporter transcription factor activity, 24 h; actives raise or lower the signal
Sequence (Q9Y261 whole entry, looked up): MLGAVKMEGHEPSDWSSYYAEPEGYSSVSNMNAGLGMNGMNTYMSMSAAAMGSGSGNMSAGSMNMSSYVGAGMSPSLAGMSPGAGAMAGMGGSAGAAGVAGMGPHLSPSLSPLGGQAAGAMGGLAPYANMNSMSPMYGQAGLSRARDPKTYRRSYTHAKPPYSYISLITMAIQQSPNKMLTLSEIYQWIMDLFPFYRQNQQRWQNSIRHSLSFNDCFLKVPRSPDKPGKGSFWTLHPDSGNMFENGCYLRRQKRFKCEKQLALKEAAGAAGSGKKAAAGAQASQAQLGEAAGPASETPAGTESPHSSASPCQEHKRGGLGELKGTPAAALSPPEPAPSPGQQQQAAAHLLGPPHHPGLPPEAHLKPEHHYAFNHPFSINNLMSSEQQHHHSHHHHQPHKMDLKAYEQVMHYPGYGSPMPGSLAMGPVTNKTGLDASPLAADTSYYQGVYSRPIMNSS
How it was run: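 Multiplexed cis-element reporter assay in transiently transfected HepG2. Twenty-four hours post-dosing, RNA was reverse-transcribed, amplified, FAM-labelled, HpaI-digested and separated by CE. Activity gain or loss relative to DMSO.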

SMILES	outcome
ClC1=C(Cl)[C@]2(Cl)[C@@H]3[C@@H](Cl)[C@H](Cl)C[C@@H]3[C@@]1(Cl)C2(Cl)Cl	inactive
O=S(=O)(c1ccccc1)c1ccccc1	inactive
CCC(C)c1cc(C(C)(C)C)cc(-n2nc3ccccc3n2)c1O (configuration not stated)	inactive
CC1(C)C(=O)NC(=O)NC1=O	inactive
CC(=O)/C=C/c1ccccc1	inactive
c1ccc(P(c2ccccc2)c2ccccc2)cc1	inactive
CCOC(=O)COc1ccc(Cl)cc1Cl	inactive
CCN(CC)C(=S)S	inactive
N#Cc1cccc(C#N)c1	inactive
O=C1Nc2ccc(Cl)cc2C(c2ccccc2)=NC1O (configuration not stated)	inactive
N#CC(c1ccccc1)c1ccccc1	inactive
C[N+](C)=CCl	inactive

test system: not listed separately; experiment: ATG_FoxO_CIS: Attagene CIS-FACTORIAL HepG2 Assay for human Forkhead box O (FoxO) (AID 2282943); conditions: HepG2 Attagene cis-reporter, FoxO element, mRNA; actives raise or lower the signal
How it was run: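 Endogenous transcription factor activity read from multiplexed cis-promoter reporter transcripts in transiently transfected HepG2, 24 h after dosing. Reporter RNA measured via RT-PCR plus capillary electrophoresis of FAM-labeled products; gain or loss relative to DMSO.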

SMILES	outcome
O=C1C(Cl)=C(Cl)C(=O)C(Cl)=C1Cl	inactive
N#CCCCCC#N	inactive
CC1CCC(=O)O1 (configuration not stated)	inactive
COc1cc(OC)c(OC)cc1C=O	inactive
CC(C)c1ccc(O)cc1	inactive
C[N+](C)(C)CC(=O)[O-]	inactive
CC(C)(c1cc(Cl)c(O)c(Cl)c1)c1cc(Cl)c(O)c(Cl)c1	inactive
O=C(NCNC(=O)NC1C(=O)NC(=O)N1CO)NC1C(=O)NC(=O)N1CO (configuration not stated)	inactive
[N-]=[N+]=CC(=O)OC[C@H](N)C(=O)O	inactive
COCC(=O)N(c1c(C)cccc1C)N1CCOC1=O	inactive
CC(C)CCCCCCCOP(=O)(Oc1ccccc1)Oc1ccccc1	inactive
CCC1CCC(=O)O1 (configuration not stated)	inactive
C=COCCCl	inactive
C=CCN(CC=C)C(=O)C(Cl)Cl	inactive
CC[N+](=O)[O-]	inactive
CC(Cc1ccc(C(C)(C)C)cc1)CN1C[C@@H](C)O[C@@H](C)C1 (some centres not stated)	inactive
[Cl-].[Cl-].[Cl-].[Yb+3]	inactive
CCOC(=O)N(C)N=O	inactive
O=CNC(N1CCN(C(NC=O)C(Cl)(Cl)Cl)CC1)C(Cl)(Cl)Cl (configuration not stated)	inactive
CCC[N+](=O)[O-]	inactive

SMILES	outcome
CC(C)(O)C#N	inactive
CC(C)C#N	inactive
S=c1[nH]c2ccccc2[nH]1	inactive
CCCCCc1cc(O)cc(O)c1	inactive
c1ccc(Nc2ccc3ccccc3c2)cc1	inactive
CSc1nc(N=[N+]=[N-])nc(NC(C)C)n1	inactive
CC=Cc1ccc2c(c1)OCO2	inactive
Cc1ccc(OP(=O)(Oc2ccc(C)cc2)Oc2ccc(C)cc2)cc1 (tested in a mixture with another compound)	inactive
ClC1=C(Cl)[C@]2(Cl)[C@@H]3[C@@H](Cl)[C@H](Cl)C[C@@H]3[C@@]1(Cl)C2(Cl)Cl	inactive
O=S(=O)(c1ccccc1)c1ccccc1	inactive
CCC(C)c1cc(C(C)(C)C)cc(-n2nc3ccccc3n2)c1O (configuration not stated)	inactive
CC1(C)C(=O)NC(=O)NC1=O	inactive
CC(=O)/C=C/c1ccccc1	inactive
c1ccc(P(c2ccccc2)c2ccccc2)cc1	inactive
CCOC(=O)COc1ccc(Cl)cc1Cl	inactive
CCN(CC)C(=S)S	inactive
N#Cc1cccc(C#N)c1	inactive
O=C1Nc2ccc(Cl)cc2C(c2ccccc2)=NC1O (configuration not stated)	inactive
N#CC(c1ccccc1)c1ccccc1	inactive
C[N+](C)=CCl	inactive

test system: not listed separately; experiment: ATG_GATA_CIS: Attagene CIS-FACTORIAL HepG2 Assay for human GATA Binding Protein (AID 2282944); conditions: HepG2 GATA cis-element reporter, Attagene multiplex mRNA; actives raise or lower the signal
How it was run: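 Reporter transcripts from a GATA cis-regulated unit, among multiplexed reporters in transfected HepG2 cells, were measured by RT-PCR with capillary electrophoresis after 24 h dosing. Induction or loss scored relative to DMSO.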

SMILES	outcome
O=C1C(Cl)=C(Cl)C(=O)C(Cl)=C1Cl	inactive
N#CCCCCC#N	inactive
CC1CCC(=O)O1 (configuration not stated)	inactive
COc1cc(OC)c(OC)cc1C=O	inactive
CC(C)c1ccc(O)cc1	inactive
C[N+](C)(C)CC(=O)[O-]	inactive
CC(C)(c1cc(Cl)c(O)c(Cl)c1)c1cc(Cl)c(O)c(Cl)c1	inactive
O=C(NCNC(=O)NC1C(=O)NC(=O)N1CO)NC1C(=O)NC(=O)N1CO (configuration not stated)	inactive
[N-]=[N+]=CC(=O)OC[C@H](N)C(=O)O	inactive
COCC(=O)N(c1c(C)cccc1C)N1CCOC1=O	inactive
CC(C)CCCCCCCOP(=O)(Oc1ccccc1)Oc1ccccc1	inactive
CCC1CCC(=O)O1 (configuration not stated)	inactive
C=COCCCl	inactive
C=CCN(CC=C)C(=O)C(Cl)Cl	inactive
CC[N+](=O)[O-]	inactive
CC(Cc1ccc(C(C)(C)C)cc1)CN1C[C@@H](C)O[C@@H](C)C1 (some centres not stated)	inactive
[Cl-].[Cl-].[Cl-].[Yb+3]	inactive
CCOC(=O)N(C)N=O	inactive
O=CNC(N1CCN(C(NC=O)C(Cl)(Cl)Cl)CC1)C(Cl)(Cl)Cl (configuration not stated)	inactive
CCC[N+](=O)[O-]	inactive

SMILES	outcome
CC(C)(O)C#N	inactive
CC(C)C#N	inactive
S=c1[nH]c2ccccc2[nH]1	inactive
CCCCCc1cc(O)cc(O)c1	inactive
c1ccc(Nc2ccc3ccccc3c2)cc1	inactive
CSc1nc(N=[N+]=[N-])nc(NC(C)C)n1	inactive
CC=Cc1ccc2c(c1)OCO2	inactive
Cc1ccc(OP(=O)(Oc2ccc(C)cc2)Oc2ccc(C)cc2)cc1 (tested in a mixture with another compound)	inactive
ClC1=C(Cl)[C@]2(Cl)[C@@H]3[C@@H](Cl)[C@H](Cl)C[C@@H]3[C@@]1(Cl)C2(Cl)Cl	inactive
O=S(=O)(c1ccccc1)c1ccccc1	inactive
CCC(C)c1cc(C(C)(C)C)cc(-n2nc3ccccc3n2)c1O (configuration not stated)	inactive
CC1(C)C(=O)NC(=O)NC1=O	inactive
CC(=O)/C=C/c1ccccc1	inactive
c1ccc(P(c2ccccc2)c2ccccc2)cc1	inactive
CCOC(=O)COc1ccc(Cl)cc1Cl	inactive
CCN(CC)C(=S)S	inactive
N#Cc1cccc(C#N)c1	inactive
O=C1Nc2ccc(Cl)cc2C(c2ccccc2)=NC1O (configuration not stated)	inactive
N#CC(c1ccccc1)c1ccccc1	inactive
C[N+](C)=CCl	inactive
